Each structure is given as a SMILES string. Activity calls are given as the source filed them. The calls were made as follows: active = hit-call score of the fitted dose curve at least 0.9, where 1 is the maximum; inactive = score below 0.9.

Assay [1] in a line: ATG_CRE_CIS: Attagene CIS-FACTORIAL HepG2 Assay for human cAMP Responsive Element (CRE) binding protein 3 (AID 2282926). The following applies: HepG2 CRE cis-reporter, Attagene multiplexed mRNA; actives raise or lower the signal. A digest of the protocol: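 Capillary electrophoresis of 6-FAM-labelled, HpaI-digested PCR products quantified reporter transcripts. These came from HepG2 transiently transfected with cis-element reporters and exposed to test chemicals for 24 hours, with DMSO defining baseline activity.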

Assay [2] has as its target CCAAT/enhancer-binding protein beta (Homo sapiens) (UniProt P17676). The experiment in a line: ATG_C_EBP_CIS: Attagene CIS-FACTORIAL HepG2 Assay for human CCAAT/Enhancer Binding Protein (C/EBP) beta (AID 2282927). The following applies: HepG2 Attagene cis-factorial transcription factor reporter; actives raise or lower the signal. A digest of the protocol:
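HepG2 transiently transfected with multiplexed reporter units under cis-regulatory promoters reporting endogenous C/EBPb activity. After 24 h exposure, reporter mRNA assayed by RT-PCR, fluorescent labelling, HpaI digestion and capillary electrophoresis; bidirectional fitting versus DMSO.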

The nature of assay [3]: ATG_CMV_CIS: Attagene CIS-FACTORIAL HepG2 Assay for human CMV (Internal Marker) (AID 2282928).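 Also: endpoint acts as a background internal control marker rather than a target.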 The following applies: HepG2 CMV promoter reporter, transcription factor profiling; actives raise or lower the signal. A digest of the protocol:
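24 h chemical treatment, HepG2 with transient multi-reporter transfection; RNA → oligo(dT) RT → PCR → 6-FAM extension → HpaI digest → CE fluorescence. Bidirectional fit, DMSO negative control.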

Assay [4] can be described thus: ATG_DR4_LXR_CIS: Attagene CIS-FACTORIAL HepG2 Assay for human Liver X Receptor (LXR), DR4 submotif (AID 2282929). The following applies: HepG2 Attagene DR4 cis-reporter, mRNA transcription; actives raise or lower the signal. A digest of the protocol:
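Transiently transfected HepG2 liver cells; cis-regulated reporters; 24 h dosing. RT-PCR plus CE read-out of reporter mRNA. DMSO baseline, bidirectional curve fitting.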

For assay [5], the target named is Aryl hydrocarbon receptor (Homo sapiens) (UniProt P35869). The experiment in a line: ATG_Ahr_CIS: Attagene CIS-FACTORIAL HepG2 Assay for human Aryl Hydrocarbon Receptor (Ahr) (AID 2282930). The following applies: HepG2 AhR cis-factorial reporter transcription; actives raise or lower the signal. A digest of the protocol:
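HepG2 cells transiently transfected with cis-element-driven multiplexed reporter units; endogenous AhR activity read as reporter mRNA 24 h after dosing, via RT-PCR, 6-FAM labelling, HpaI digestion and capillary electrophoresis. Bidirectional fit relative to DMSO.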

The nature of assay [6]: ATG_AP_2_CIS: Attagene CIS-FACTORIAL HepG2 Assay for human Activator Protein 2 (AP-2) (AID 2282932). The following applies: HepG2 AP-2 cis-reporter, Attagene transcription factor profiling; actives raise or lower the signal. A digest of the protocol:
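Read-out: fluorescent reporter mRNA via RT-PCR and capillary electrophoresis, 24 h post-dose in transiently transfected HepG2. Endogenous factors drive cis-promoter reporters; gain or loss of signal fitted bidirectionally against DMSO.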

Assay [7] in a line: ATG_BRE_CIS: Attagene CIS-FACTORIAL HepG2 Assay for human Bone Morphogenetic Protein (BMP) Response Element (BRE) (AID 2282933). The following applies: HepG2 BMP response element reporter, Attagene transcription factor profiling; actives raise or lower the signal. A digest of the protocol: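 Endogenous transcription factor activity at a BMP response element was monitored in transfected HepG2 cells 24 h after dosing. Fluorescent RT-PCR products were resolved by capillary electrophoresis, and activity was fitted in both directions versus DMSO.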

The target in assay [8] is Retinoic acid receptor alpha (Homo sapiens) (UniProt P10276). The experiment in a line: ATG_DR5_RAR_CIS: Attagene CIS-FACTORIAL HepG2 Assay for human Retinoic Acid Receptor Alpha (RARE), DR5 submotif (AID 2282934). The following applies: HepG2 Attagene cis-factorial RARE DR5 reporter, mRNA; actives raise or lower the signal. A digest of the protocol: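 HepG2 cells transiently transfected with multiplexed reporter units; DR5 cis-element drives reporter through endogenous transcription factors. After 24 h dosing, reporter mRNA quantified by RT-PCR, fluorescent labeling, HpaI digestion and capillary electrophoresis; bidirectional fitting versus DMSO.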
Retinoic acid receptor alpha (Homo sapiens), sequence (P10276 whole entry, looked up): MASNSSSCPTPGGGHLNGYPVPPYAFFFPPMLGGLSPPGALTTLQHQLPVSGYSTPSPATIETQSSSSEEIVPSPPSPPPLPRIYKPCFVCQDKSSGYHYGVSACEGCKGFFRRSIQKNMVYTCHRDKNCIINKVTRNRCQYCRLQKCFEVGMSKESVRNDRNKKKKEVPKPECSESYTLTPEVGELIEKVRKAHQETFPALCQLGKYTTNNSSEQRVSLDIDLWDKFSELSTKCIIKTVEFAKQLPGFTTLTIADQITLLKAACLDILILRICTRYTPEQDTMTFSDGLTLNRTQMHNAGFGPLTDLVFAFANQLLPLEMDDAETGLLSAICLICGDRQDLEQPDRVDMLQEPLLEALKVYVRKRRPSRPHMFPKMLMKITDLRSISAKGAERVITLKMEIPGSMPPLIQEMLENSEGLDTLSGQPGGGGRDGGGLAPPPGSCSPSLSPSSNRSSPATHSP

In assay [9] the target is Transcription factor E2F1 (Homo sapiens) (UniProt Q01094). The experiment in a line: ATG_E2F_CIS: Attagene CIS-FACTORIAL HepG2 Assay for human E2F Transcription Factor 1 (AID 2282935). The following applies: HepG2 Attagene cis-reporter, E2F reporter RNA transcripts; actives raise or lower the signal. A digest of the protocol:
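Transient MRTU transfection of HepG2; 24 h compound exposure; RNA → oligo(dT) RT → PCR → FAM label → HpaI cut → CE fluorescence. Gain/loss of signal fit against DMSO.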

The nature of assay [10]: ATG_E_Box_CIS: Attagene CIS-FACTORIAL HepG2 Assay for human Enhancer Box (E-box) (AID 2282936). The following applies: HepG2 E-box cis-reporter transcription, actives raise or lower the signal. A digest of the protocol: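 Transiently transfected HepG2, endogenous TF-driven reporters, 24 h dosing. Readout: RT-PCR plus capillary electrophoresis of fluorescent reporter fragments. Gain or loss of signal fitted bidirectionally against DMSO baseline.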

A short description of assay [11]: ATG_M_61_CIS: Attagene CIS-FACTORIAL HepG2 Assay for M61 Transcription Factor (Internal Marker) (AID 2282937). The following applies: HepG2 Attagene CIS-FACTORIAL M61 internal marker reporter; actives raise or lower the signal. A digest of the protocol:
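Multiplexed reporter mRNA assay, HepG2 human hepatoma cells, 24 h treatment. Signal: FAM-labelled, HpaI-digested RT-PCR fragments by CE. Fit: bidirectional, baseline DMSO.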

Assay [12] is described as follows: ATG_EGR_CIS: Attagene CIS-FACTORIAL HepG2 Assay for human Early Growth Response 1 (EGR1) (AID 2282938). The following applies: HepG2 Attagene CIS-FACTORIAL EGR reporter mRNA; actives raise or lower the signal. A digest of the protocol:
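Multiplexed cis-reporter system in human hepatoma HepG2 cells, transiently transfected. Cells are dosed for 24 h; reporter transcripts are amplified, fluorescently tagged and sized by capillary electrophoresis, with DMSO as negative control.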

A short description of assay [13]: ATG_M_19_CIS: Attagene CIS-FACTORIAL HepG2 Assay for M19 Transcription Factor (Internal Marker) (AID 2282939). The following applies: HepG2 Attagene CIS-FACTORIAL M19 internal marker reporter; actives raise or lower the signal. A digest of the protocol:
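Background-control endpoint from a multiplexed HepG2 reporter panel. Cells carrying cis-regulated reporter constructs are treated 24 h, then reporter transcripts are amplified, fluorescently labelled and sized by capillary electrophoresis. DMSO defines baseline.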

The nature of assay [14]: ATG_Ets_CIS: Attagene CIS-FACTORIAL HepG2 Assay for human Erythroblast Transformation Specific (ETS) (AID 2282941). The following applies: HepG2 ETS cis-reporter transcription, actives raise or lower the signal. A digest of the protocol:
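Cis-regulated reporter mRNA induction in HepG2 (transient transfection), 24 h exposure, RT-PCR plus capillary electrophoresis detection; DMSO serves as negative control and baseline.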

Assay [15] concerns the target Hepatocyte nuclear factor 3-beta (Homo sapiens) (UniProt Q9Y261). The experiment in a line: ATG_FoxA2_CIS: Attagene CIS-FACTORIAL HepG2 Assay for human Forkhead box A2 (FOXA2) (AID 2282942). The following applies: HepG2 cis-reporter transcription factor activity, 24 h; actives raise or lower the signal. A digest of the protocol: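 Multiplexed cis-element reporter assay in transiently transfected HepG2. Twenty-four hours post-dosing, RNA was reverse-transcribed, amplified, FAM-labelled, HpaI-digested and separated by CE. Activity gain or loss relative to DMSO.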

Assay [16] is described as follows: ATG_FoxO_CIS: Attagene CIS-FACTORIAL HepG2 Assay for human Forkhead box O (FoxO) (AID 2282943). The following applies: HepG2 Attagene cis-reporter, FoxO element, mRNA; actives raise or lower the signal. A digest of the protocol:
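HepG2 cells transiently transfected with cis-element-driven reporter units report endogenous FoxO activity. After 24 h chemical exposure, reporter mRNA quantified by RT-PCR, fluorescent labeling, HpaI digestion and capillary electrophoresis; bidirectional fit versus DMSO.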

Assay [17] is described as follows: ATG_GATA_CIS: Attagene CIS-FACTORIAL HepG2 Assay for human GATA Binding Protein (AID 2282944). The following applies: HepG2 GATA cis-element reporter, Attagene multiplex mRNA; actives raise or lower the signal. A digest of the protocol: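 Endogenous transcription factor activity was captured through cis-promoter-driven reporters in transfected HepG2 cells. After 24 h exposure, reporter transcripts were quantified by RT-PCR with fluorescent capillary electrophoresis, and responses fitted both directions against DMSO.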

Assay [18] can be described thus: ATG_GLI_CIS: Attagene CIS-FACTORIAL HepG2 Assay for human Zinc Finger Protein GLI1 (AID 2282945). The following applies: HepG2, Attagene cis-factorial reporter mRNA, GLI element; actives raise or lower the signal. A digest of the protocol:
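Transiently transfected HepG2 cells report endogenous transcription factor activity via cis-element-driven reporter units. After 24 h compound exposure, reporter mRNA was measured by RT-PCR with capillary electrophoresis; bidirectional fitting against DMSO baseline.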

Assay [19] in a line: ATG_AP_1_CIS: Attagene CIS-FACTORIAL HepG2 Assay for human Activator Protein 1 (AP-1) (AID 2282931). The following applies: HepG2 Attagene cis-factorial AP-1 reporter mRNA; actives raise or lower the signal. A digest of the protocol: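 We transfected HepG2 cells transiently with a set of cis-regulated reporter transcription units, dosed them for 24 h, and quantified reporter mRNA via RT-PCR and capillary electrophoresis, scoring gain or loss of signal relative to DMSO.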

Assay [20] can be described thus: ATG_ERE_CIS: Attagene CIS-FACTORIAL HepG2 Assay for Estrogen Response Element (ERE) (AID 2282940). The following applies: HepG2 ERE cis-reporter, Attagene RNA transcript; actives raise or lower the signal. A digest of the protocol:
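Cells used were human hepatoma HepG2, transfected with multiple reporter transcription units under cis-regulatory promoters. Reporter mRNA, read 24 h post-dosing via fluorescent RT-PCR products on capillary electrophoresis, was fitted bidirectionally relative to DMSO.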

Transcription factor E2F1 (Homo sapiens), sequence (Q01094 whole entry, looked up): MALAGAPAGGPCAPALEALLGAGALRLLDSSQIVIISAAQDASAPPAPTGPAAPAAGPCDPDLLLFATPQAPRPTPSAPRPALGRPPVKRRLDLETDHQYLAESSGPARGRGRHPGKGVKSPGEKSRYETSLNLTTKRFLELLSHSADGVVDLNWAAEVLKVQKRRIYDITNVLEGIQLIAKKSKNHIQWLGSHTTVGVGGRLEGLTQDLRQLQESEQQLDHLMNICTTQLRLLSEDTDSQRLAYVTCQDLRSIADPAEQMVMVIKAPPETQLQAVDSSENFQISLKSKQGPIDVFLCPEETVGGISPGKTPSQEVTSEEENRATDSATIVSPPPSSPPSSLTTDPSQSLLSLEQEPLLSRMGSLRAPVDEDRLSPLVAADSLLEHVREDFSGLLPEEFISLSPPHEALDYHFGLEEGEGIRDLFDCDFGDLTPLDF
Aryl hydrocarbon receptor (Homo sapiens), sequence (P35869 whole entry, looked up): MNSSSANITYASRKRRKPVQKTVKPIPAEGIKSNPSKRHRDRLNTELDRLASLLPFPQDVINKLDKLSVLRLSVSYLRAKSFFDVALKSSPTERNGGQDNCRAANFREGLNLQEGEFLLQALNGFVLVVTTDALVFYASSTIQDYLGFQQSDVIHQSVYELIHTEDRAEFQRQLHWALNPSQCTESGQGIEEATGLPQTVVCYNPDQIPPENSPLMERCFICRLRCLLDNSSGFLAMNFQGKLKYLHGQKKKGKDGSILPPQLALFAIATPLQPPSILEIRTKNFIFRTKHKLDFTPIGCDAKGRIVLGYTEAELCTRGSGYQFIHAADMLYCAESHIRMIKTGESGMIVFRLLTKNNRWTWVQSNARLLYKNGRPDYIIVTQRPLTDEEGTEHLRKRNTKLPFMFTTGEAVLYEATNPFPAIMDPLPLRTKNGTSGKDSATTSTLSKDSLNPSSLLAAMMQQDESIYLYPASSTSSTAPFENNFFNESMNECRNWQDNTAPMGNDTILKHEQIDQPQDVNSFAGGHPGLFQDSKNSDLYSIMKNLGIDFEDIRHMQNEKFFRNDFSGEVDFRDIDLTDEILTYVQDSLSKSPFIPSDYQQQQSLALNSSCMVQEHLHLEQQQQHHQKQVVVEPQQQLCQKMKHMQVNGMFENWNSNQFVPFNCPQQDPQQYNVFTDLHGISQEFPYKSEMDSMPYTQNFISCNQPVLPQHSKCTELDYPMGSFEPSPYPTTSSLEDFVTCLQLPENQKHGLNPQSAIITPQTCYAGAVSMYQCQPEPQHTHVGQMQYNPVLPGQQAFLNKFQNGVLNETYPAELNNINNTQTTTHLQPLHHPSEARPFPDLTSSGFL
Hepatocyte nuclear factor 3-beta (Homo sapiens), sequence (Q9Y261 whole entry, looked up): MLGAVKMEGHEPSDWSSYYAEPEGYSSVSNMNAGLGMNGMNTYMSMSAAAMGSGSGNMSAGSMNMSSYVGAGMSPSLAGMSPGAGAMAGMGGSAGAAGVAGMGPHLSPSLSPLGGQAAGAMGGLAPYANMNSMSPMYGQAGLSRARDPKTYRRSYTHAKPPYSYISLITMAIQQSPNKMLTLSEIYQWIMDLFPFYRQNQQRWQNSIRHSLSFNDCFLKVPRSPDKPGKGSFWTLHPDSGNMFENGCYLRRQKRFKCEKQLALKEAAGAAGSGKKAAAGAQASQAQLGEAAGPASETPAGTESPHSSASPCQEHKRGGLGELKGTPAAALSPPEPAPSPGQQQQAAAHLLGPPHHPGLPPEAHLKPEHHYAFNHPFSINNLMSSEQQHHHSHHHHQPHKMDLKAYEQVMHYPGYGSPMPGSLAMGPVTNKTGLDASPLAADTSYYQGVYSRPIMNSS
CCAAT/enhancer-binding protein beta (Homo sapiens), sequence (P17676 whole entry, looked up): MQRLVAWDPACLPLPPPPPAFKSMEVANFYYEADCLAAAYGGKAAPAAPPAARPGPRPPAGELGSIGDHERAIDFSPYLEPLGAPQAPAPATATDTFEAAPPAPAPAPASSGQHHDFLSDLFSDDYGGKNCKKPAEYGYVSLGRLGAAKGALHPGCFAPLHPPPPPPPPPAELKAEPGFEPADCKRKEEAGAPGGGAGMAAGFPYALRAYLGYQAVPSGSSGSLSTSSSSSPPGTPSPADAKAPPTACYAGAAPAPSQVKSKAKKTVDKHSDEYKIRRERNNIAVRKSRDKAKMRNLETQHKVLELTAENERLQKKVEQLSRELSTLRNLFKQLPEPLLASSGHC

For orientation: AC50 means the midpoint of the concentration-response curve, whichever way the signal moves. For the compound `Nc1ccc(Cl)cc1N`, the result in [1], in assay [2], in [4], in assay [6], in assay [7] and in assay [8] was inactive. The compound was called inactive in [9], in assay [10], in assay [11], in [13], in [14] and in assay [15]. In addition, the compound was called inactive in assay [16], in assay [17] and in assay [18]. In addition, the AC50 in assay [3] was 6.32 µM (active); in [5], 0.431 µM (active); in assay [12], 28.2 µM (active).

For the compound `CCCCCCCCCCCCCN1CC(C)OC(C)C1` (stereo not given), the call in assay [1], in assay [2], in [4], in assay [5], in assay [6] and in assay [8] was inactive. The compound was called inactive in assay [9], in assay [10], in assay [11], in [12], in [13] and in [20]. For the same compound, the outcome in assay [14], in [15], in assay [16], in assay [17] and in assay [18] was inactive. For the same compound, the AC50 in assay [3] was 33.4 µM (active); in assay [19], 50.9 µM (active); in [7], 50 µM (active).

Turning to `O=P(OCCCl)(OCCCl)OCCCl`, the compound was classed as inactive in assay [1], in [2], in assay [3], in assay [4], in assay [5] and in [19]. For the same compound, the compound was classed as inactive in assay [7], in assay [8], in [9], in assay [10], in assay [11] and in assay [12]. Further, the compound was classed as inactive in assay [13], in [14], in assay [15], in assay [16], in assay [17] and in assay [18].

`O=C1CCCO1`: the call in [1], in assay [2], in [3], in assay [4], in assay [5] and in assay [19] was inactive. Besides, the call in [6], in assay [7], in assay [8], in assay [9], in assay [10] and in [11] was inactive. Also, the result in assay [12], in [13], in assay [14], in assay [15], in assay [16] and in [17] was inactive. In addition, the result in assay [18] was inactive.

(Values after PubChem BioAssay (EPA / NIEHS).)
